{"source": "PubChem BioAssay (EPA / NIEHS)", "note": "Calls of active or inactive are those of the source. Rule for the calls: active = hit-call score of the fitted dose curve at least 0.9, where 1 is the maximum; inactive = score below 0.9."}
{"assay": "ATG_ERE_CIS: Attagene CIS-FACTORIAL HepG2 Assay for Estrogen Response Element (ERE) (AID 2282940)", "details": "HepG2 ERE cis-reporter, Attagene RNA transcript; actives raise or lower the signal", "protocol": "ATG_CIS is a cell-based, multiplexed-readout assay that uses HepG2, a human liver cell line, with measurements taken at 24 hours after chemical dosing in a 24-well plate.ATG_ERE_CIS is one of 52 assay component(s) measured or calculated from the ATG_CIS assay. It is designed to make measurements of mRNA induction, a form of inducible reporter, as detected with fluorescence intensity signals by Reverse transcription polymerase chain reaction (RT-PCR) and Capillary electrophoresis technology.Data from the assay component ATG_ERE_CIS was analyzed into 1 assay endpoint. This assay endpoint, ATG_ERE_CIS, was analyzed with bidirectional fitting relative to DMSO as the negative control and baseline of activity. Using a type of inducible reporter, measures of mRNA for gain or loss-of-signal activity can be used to understand the reporter gene at the transcription factor-level as they relate to the gene ESR1. Furthermore, this assay endpoint can be referred to as a primary readout, because this assay has produced multiple assay endpoints where this one serves a reporter gene function. To generalize the intended target to other relatable targets, this assay endpoint is annotated to the nuclear receptor intended target family, where the subfamily is steroidal.\nHuman liver HepG2 cells are transiently transfected with multiple reporter transcription units (MRTUs) in 6-well plates using FuGene 6 reagent (Roche; 3 ml FuGene/1 mg DNA). The MRTU constructs are regulated by a cis-regulating element (promoter). […] A major difference between the CIS and TRANS system is that in CIS activities of endogenous TFs are measured, whereas the TRANS assay evaluates changes in activities of exogenous, chimeric NR-Gal4 proteins. […] At the end of 24 hour incubation, total RNA was isolated using TriZol reagent (Invitrogen). The isolated RNA is then reverse-transcribed using oligo(dT) primer and Mo-MLV reverse transcriptase (Invitrogen) with DNAse I (Ambion) treatment for 30 min. The one-tenth of the produced cDNA was amplified by PCR using Taq DNA polymerase (Invitrogen) and two reporter sequence-specific primers. The PCR products were fluorescently labeled by primer extension with 6-arboxyfluorescein (6-FAM) 5'-labeled reporter sequence-specific primer (2 min at 95 C, 20 s at 68 C and 10 min at 72 C) and these products were digested with 5U of HpaI (New England Biolabs) for 2h at 37 C. The fragments were purified using Qiaquick PCR columns (Qiagen), analyzed on an ABI 3130xL genetic analyzer (Applied Biosystems) with peak positions identified by using a set of X-rhodamine (ROX)-labeled MapMarker1000 molecular weight standards (BioVentures). The raw capillary electrophoresis data was processed using Attagraph software (Attagene)."}
{"smiles": "CCCCCOC(=O)c1ccccc1C(=O)OCCCCC", "outcome": "inactive"}
{"smiles": "Brc1ccc(Oc2ccccc2)cc1", "AC50": "50.8 µM (active)"}
{"smiles": "CNC(=O)Oc1cccc2c1OC(C)(C)C2", "outcome": "inactive"}
{"smiles": "N#CC(Br)Br", "AC50": "76.7 µM (active)"}
{"smiles": "OCCOCCO", "outcome": "inactive"}
{"smiles": "OCCCBr", "outcome": "inactive"}
{"smiles": "CC(C)COC(=O)c1ccccc1C(=O)OCC(C)C", "AC50": "39.6 µM (active)"}
{"smiles": "CCC[CH2][Sn]([Cl])([CH2]CCC)[CH2]CCC", "outcome": "inactive"}
{"smiles": "[O-][Cl+]O", "outcome": "inactive"}
{"smiles": "CCCCCCCCCCCCCN1CC(C)OC(C)C1", "note": "(stereo not given)", "outcome": "inactive"}
{"smiles": "COc1cc(C=O)cc2c1[C@H](COC(N)=O)[C@]1(OC(C)=O)ON2C[C@H]2[C@@H]1N2C(C)=O", "AC50": "51 µM (active)"}
{"smiles": "Cc1ccc([N+](=O)[O-])cc1", "outcome": "inactive"}
{"smiles": "Clc1ccc(C(c2ccc(Cl)cc2)C(Cl)Cl)cc1", "AC50": "19.3 µM (active)"}
{"smiles": "Nc1ccc(N=Nc2ccccc2)cc1", "AC50": "27 µM (active)"}
{"smiles": "ClC1=C(Cl)C2(Cl)C3C(Cl)C=CC3C1(Cl)C2(Cl)Cl", "note": "(stereo not given)", "AC50": "24.4 µM (active)"}
{"smiles": "C[N+](C)(C)CC1CO1", "note": "(stereo not given)", "outcome": "inactive"}
{"smiles": "CCC12COCN1COC2", "outcome": "inactive"}
{"smiles": "CCOc1cccc(C2(N3CCN(c4ccccc4)CC3)CCC(C)CC2)c1", "note": "(stereo not given)", "outcome": "inactive"}
{"smiles": "O=[N+]([O-])C(Br)(CO)CO", "outcome": "inactive"}
{"smiles": "CCCCCCCCn1sccc1=O", "outcome": "inactive"}
{"smiles": "CO[C@@H]1[C@H](OC(=O)NC(=O)CCl)CC[C@]2(CO2)[C@H]1[C@@]1(C)O[C@@H]1CC=C(C)C", "outcome": "inactive"}
{"smiles": "ClC1=C(Cl)[C@]2(Cl)[C@H]3[C@H]([C@@H]4C=C[C@H]3C4)[C@@]1(Cl)C2(Cl)Cl", "AC50": "16.1 µM (active)"}
{"smiles": "Cn1cc(-c2ccccc2)c(=O)c(-c2cccc(C(F)(F)F)c2)c1", "outcome": "inactive"}
{"smiles": "O=C(Oc1ccc(Br)cc1)N1CCN2CCC1CC2", "outcome": "inactive"}
{"smiles": "O=C(Nc1ccccc1)c1ccccc1I", "AC50": "30.3 µM (active)"}
